Data published in PubChem BioAssay (NCATS).
“And” between values parts separate entries of the source, which are not always exact repeats. Equal entries are not always repeated. Results filed as inconclusive are left out. Some structures have more than one record in an assay (separate samples or runs), and their calls can disagree. The source made the active and inactive calls. Unless noted, the call rests on the fitted dose curve; in most records, active means well fitted curve in the direction sought with a large enough effect; inconclusive means small, poorly fitted or top-dose-only effect, or another doubt; inactive means no such curve, though single readings can be large; an effect the other way counts as inactive or inconclusive.

molecular target: Cytochrome P450 2C9 (Homo sapiens) (UniProt P11712); assay: Cytochrome P450 family 2 subfamily C member 9 (CYP2C9) small molecule antagonists: luciferase biochemical (cell-free) qHTS assay (AID 1645842; active means well fitted curve in the direction sought with a large enough effect in the repeat runs; an effect the other way counts as inactive or inconclusive; further: nearly all actives have a fitted effect of over 55% in size); conditions: P450-Glo CYP2C9 enzyme assay, luciferin luminescence; series mostly up to 57.4 µM
How it was run: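 Luminescence, after 20 min with luciferin detection reagent, reflected CYP2C9 turnover during a 1 h NADPH-driven reaction at 37C. Enzyme-substrate mix contained 0.4% bovine serum albumin and was preincubated with compound 10 min at room temperature.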
Potency means the concentration at half of the fitted maximal effect.

Cytochrome P450 2C9 (Homo sapiens), sequence (P11712 whole entry, looked up): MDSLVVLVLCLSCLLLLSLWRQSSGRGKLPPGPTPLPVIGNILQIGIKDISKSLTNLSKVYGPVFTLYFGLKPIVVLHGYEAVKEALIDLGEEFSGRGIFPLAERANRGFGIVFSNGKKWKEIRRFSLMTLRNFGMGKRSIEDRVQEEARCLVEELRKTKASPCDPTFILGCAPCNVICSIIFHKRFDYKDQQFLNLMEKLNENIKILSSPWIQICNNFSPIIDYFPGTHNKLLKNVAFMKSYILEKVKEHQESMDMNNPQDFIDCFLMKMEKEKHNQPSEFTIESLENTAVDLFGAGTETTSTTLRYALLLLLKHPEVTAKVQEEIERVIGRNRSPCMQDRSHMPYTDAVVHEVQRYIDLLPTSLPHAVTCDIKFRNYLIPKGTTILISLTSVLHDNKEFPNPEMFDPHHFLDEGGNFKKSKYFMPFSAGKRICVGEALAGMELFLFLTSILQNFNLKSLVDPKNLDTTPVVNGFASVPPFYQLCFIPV

SMILES | Potency
Cc1ccc(NC(=O)c2cccc(N(C)C)c2)cc1NC(=O)c1ccc(O)cc1 | 7.56 µM (active)
NS(=O)(=O)c1ccc(Nc2nc(OCC3CCCCC3)c3[nH]cnc3n2)cc1 | 26.8 µM (active)
COc1ccc(C=CC(=O)Nc2ccccc2C(=O)O)cc1OC | 16.9 µM (active)
CCNC(=O)Nc1ccc(Oc2ncnc(N)c2C=NOC)cc1Cl | inactive
c1ccc(CNc2nc(N3CCOc4ccccc43)nc3c2CCCC3)cc1 | 1.9 µM (active)
c1cc(OCCN2CCCCC2)cc(-c2n[nH]c3ccc(-c4ncn[nH]4)cc23)c1 | inactive
CCc1cccc(CC)c1NC(=O)N1Cc2[nH]nc(NC(=O)c3ccc(N4CCN(C)CC4)cc3)c2C1 | inactive
O=C(CCCN1CCN(c2ccc(F)cc2)CC1)NC1c2ccccc2CSc2ccccc21 (stereo not drawn) | 8.71 µM (active)
Fc1ccc(CNc2ncnc3ccc(F)cc23)cc1 | 8.49 µM (active)
OC[C@H]1O[C@@H](OCCc2ccc(O)cc2)[C@H](O)[C@@H](O)[C@H]1O | inactive
Clc1ccc(C2(c3ccc(-c4cn[nH]c4)cc3)CCNCC2)cc1 | 1.2 µM (active)
O=C(c1ccc(F)c(F)c1Nc1ccc(I)cc1F)N1CC(O)([C@H]2CCCCN2)C1 | inactive
CCCCC[C@H](O)C=C[C@H]1[C@H](O)CC(=O)[C@H]1CC=CCCCC(=O)O | inactive
NS(=O)(=O)c1cc(Cl)c(Cl)c(S(N)(=O)=O)c1 | inactive
CN1CCC(COc2cnc(-c3cccc(Cn4nc(-c5cccc(C#N)c5)ccc4=O)c3)nc2)CC1 | 16.9 µM (active)
Cc1nc(C(=O)NCC(=O)O)c(O)c2ccc(Oc3ccccc3)cc12 | inactive
CC1=C(C(=O)Nc2cc3cn[nH]c3cc2F)C(c2ccc(C(F)(F)F)cc2)CC(=O)N1 (stereo not drawn) | 19 µM (active)
Cc1nc2c([nH]1)CCN(C(=O)c1ccc(NC(=O)c3ccccc3-c3ccccc3)cc1)c1ccccc1-2 | inactive

tested on: not listed separately; assay: Primary qHTS for inhibitors of nuclear receptor binding SET domain protein 2 (NSD2) in an isogenic RCH-ACV NSD2 p.E1099K mutant (9B) (AID 1645876); conditions: RCH-ACV NSD2 E1099K (9B) viability, CellTiter-Glo, 72 h; series mostly up to 44.9 µM; further: nearly all actives have a fitted effect of over 70% in size

SMILES | Potency
O=C1C(c2c(O)[nH]c3ccccc23)=Nc2ccccc21 | 8.93 µM (active) and inactive
NS(=O)(=O)c1ccc(Nc2nc(OCC3CCCCC3)c3[nH]cnc3n2)cc1 | 13.2 µM (active)
O=c1cc(-c2ccc(O)c(O)c2)oc2cc(O)cc(O)c12 | 10.5 µM (active)
COc1ccc(-c2nc3ccc(C4=NNC(=O)CC4C)cc3[nH]2)cc1 (stereo not drawn) | 9.44 µM (active) and 14.8 µM (active)
c1cc(OCCN2CCCCC2)cc(-c2n[nH]c3ccc(-c4ncn[nH]4)cc23)c1 | 16.6 µM (active)
CCc1cccc(CC)c1NC(=O)N1Cc2[nH]nc(NC(=O)c3ccc(N4CCN(C)CC4)cc3)c2C1 | 817 nM (active) and 1.18 µM (active)
Nc1nc(Cl)nc2c1ncn2[C@@H]1O[C@H](CO)[C@@H](O)[C@H]1F | 0.0231 µM (active)
CN1CCc2c(n(Cc3ccc(C(=O)NO)cc3)c3ccccc23)C1 | 18.3 µM (active) and 16.6 µM (active)
Cc1ccc(S(=O)(=O)Nc2nc3ccccc3nc2Nc2ccc3nsnc3c2)cc1 | inactive
Cc1cccc(Nc2nc(N[C@@H]3CCCC[C@H]3N)ncc2C(N)=O)c1 | 1.48 µM (active)
COc1cc2c(cc1Cc1cccc(Cl)c1F)c(=O)c(C(=O)O)cn2[C@H](CO)C(C)C | 7.42 µM (active)
Clc1ccc(C2(c3ccc(-c4cn[nH]c4)cc3)CCNCC2)cc1 | 3.65 µM (active) and 3.72 µM (active)
CCCCC[C@H](O)C=C[C@H]1[C@H](O)CC(=O)[C@H]1CC=CCCCC(=O)O | 0.417 µM (active)
NS(=O)(=O)c1cc(Cl)c(Cl)c(S(N)(=O)=O)c1 | inactive
CN1CCC(COc2cnc(-c3cccc(Cn4nc(-c5cccc(C#N)c5)ccc4=O)c3)nc2)CC1 | 11.8 µM (active) and 16.3 µM (active)
Cc1nc(C(=O)NCC(=O)O)c(O)c2ccc(Oc3ccccc3)cc12 | inactive

tested on: not listed separately; assay: Primary qHTS for inhibitors of nuclear receptor binding SET domain protein 2 (NSD2) in an RCH-ACV wild type WT cells (2C) (AID 1645877); conditions: RCH-ACV (leukaemia line) NSD2 WT (2C) viability, CellTiter-Glo, 72 h; series mostly up to 44.9 µM; further: nearly all actives have a fitted effect of over 70% in size

SMILES | Potency
C[C@]12CC[C@@H]3c4ccc(O)cc4CC[C@H]3[C@H]1[C@@H](O)[C@@H](O)[C@H]2O | inactive
O=C1C(c2c(O)[nH]c3ccccc23)=Nc2ccccc21 | 2.24 µM (active) and inactive
NS(=O)(=O)c1ccc(Nc2nc(OCC3CCCCC3)c3[nH]cnc3n2)cc1 | 13.2 µM (active)
COc1ccc(-c2nc3ccc(C4=NNC(=O)CC4C)cc3[nH]2)cc1 (stereo not drawn) | 5.96 µM (active) and 11.8 µM (active)
CCCC1OC2C[C@@H]3[C@H]4CCC5=CC(=O)C=C[C@]5(C)[C@H]4C(O)C[C@]3(C)[C@]2(C(=O)CO)O1 (stereo partly drawn) | 0.0053 µM (active)
COc1cc(F)c(C(C)C)cc1-c1ccc(C(F)(F)F)cc1CN1C(=O)O[C@H](c2cc(C(F)(F)F)cc(C(F)(F)F)c2)[C@@H]1C | inactive
CN(C)S(=O)(=O)c1ccc2c(c1)C(=Cc1cc3c([nH]1)CCCC3)C(=O)N2 | 2.95 µM (active)
COc1cc2nccc(Oc3ccc(NC(=O)Nc4ccc(F)cc4F)c(F)c3)c2cc1OC | 2.35 µM (active)
c1cc(OCCN2CCCCC2)cc(-c2n[nH]c3ccc(-c4ncn[nH]4)cc23)c1 | 13.2 µM (active)
Nc1nc(Cl)nc2c1ncn2[C@@H]1O[C@H](CO)[C@@H](O)[C@H]1F | 0.0206 µM (active)
CN1CCc2c(n(Cc3ccc(C(=O)NO)cc3)c3ccccc23)C1 | 14.5 µM (active) and 18.6 µM (active)
Cc1ccc(S(=O)(=O)Nc2nc3ccccc3nc2Nc2ccc3nsnc3c2)cc1 | 14.6 µM (active) and inactive
Cc1cccc(Nc2nc(N[C@@H]3CCCC[C@H]3N)ncc2C(N)=O)c1 | 1.48 µM (active)
CCCCCCCCCCCCCCCC(=O)O[C@H]1[C@@H](O)[C@@H](O)[C@@H]([C@H](NC(=O)[C@@H]2C[C@@H](CCC)CN2C)[C@H](C)Cl)O[C@@H]1SC | inactive
Cc1ccc2c(c1)C(=O)[C@]1(O)CCN(c3ccccc3)C1=N2 | 23 µM (active)
COc1cc2c(cc1Cc1cccc(Cl)c1F)c(=O)c(C(=O)O)cn2[C@H](CO)C(C)C | 5.25 µM (active)
Clc1ccc(C2(c3ccc(-c4cn[nH]c4)cc3)CCNCC2)cc1 | 1.83 µM (active) and 2.35 µM (active)
CCCCc1ccc(NS(=O)(=O)c2ccc(C)c(C(=O)N3CCN(c4cccc(C)c4C)CC3)c2)cc1 | inactive
COc1cccc(OC)c1-c1cc(C(=O)NC2(C(=O)O)C3CC4CC(C3)CC2C4)nn1-c1ccnc2cc(Cl)ccc12 (stereo not drawn) | inactive
CCCCC[C@H](O)C=C[C@H]1[C@H](O)CC(=O)[C@H]1CC=CCCCC(=O)O | 23.7 µM (active)
NS(=O)(=O)c1cc(Cl)c(Cl)c(S(N)(=O)=O)c1 | inactive
CN1CCC(COc2cnc(-c3cccc(Cn4nc(-c5cccc(C#N)c5)ccc4=O)c3)nc2)CC1 | 10.5 µM (active) and 16.3 µM (active)
Nc1ccn([C@@H]2O[C@H](CO)[C@@H](O)[C@H]2O)c(=O)n1 | inactive
O=C(NC[C@H](O)CO)c1ccncc1Nc1ccc(I)cc1F | 16.6 µM (active)
